# Compound activity deposited in PubChem by several laboratories.
# This is a sample that favours compounds with a hit; in the whole collection about 2.2% have one here.
# Arbovirus inh – antivirals against arbovirus infection; 0.37% of 200,000 active; inhibition, % at 10 µM; arbovirus infection cell-based antiviral screen; in the data active = inhibition above about 30%
# HMGR II inh – E. faecalis class II HMG-CoA reductase inhibition; purified E. faecalis HMGR, NADPH absorbance 340 nm kinetic; inhibition, % at 10 µM; 0.41% of 190,000 active;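 active = inhibition above a set limit, the median over all tested compounds plus 3 SD, cut at about 9.5% in these data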;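 also: enzyme runs in reverse so mevalonate oxidation gives rising NADPH absorbance; 0% = complete reaction with DMSO and 100% = background rate lacking mevalonate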
# Insulin prom up – MIN6 insulin promoter up-regulation; 0.3% of 190,000 active; MIN6 insulin promoter-GFP reporter, high-content imaging; stronger effect = higher value; z-score at 5 µM;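 active = z-score above 3 at 5 µM with at least 500 cells counted in the well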
# Autophagy mod – autophagy modulation, high-content screen; MEF GFP-LC3 puncta imaging; test concentration mostly 10 µM; calls only at 10 µM (by protocol); 0.98% of 190,000 active;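 active = percentage of spot-positive cells more than 3 SD above its plate mean, without a fluorescence outlier flag or 80% toxicity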;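 also: spot-positive cell cutoff set from DMSO-treated cells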
# NCF1 inh – inhibitors of human p47phox binding; P14598; p47phox/p22phox peptide binding, fluorescence polarization, 2 h; inhibition, % at 24.7 µM; 0.53% of 220,000 active;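 active = inhibition above about 30%, limit read from the data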;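 also: 0% = p47phox with labelled peptide and 100% = labelled peptide alone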
# Target sequence (P14598 whole entry, looked up): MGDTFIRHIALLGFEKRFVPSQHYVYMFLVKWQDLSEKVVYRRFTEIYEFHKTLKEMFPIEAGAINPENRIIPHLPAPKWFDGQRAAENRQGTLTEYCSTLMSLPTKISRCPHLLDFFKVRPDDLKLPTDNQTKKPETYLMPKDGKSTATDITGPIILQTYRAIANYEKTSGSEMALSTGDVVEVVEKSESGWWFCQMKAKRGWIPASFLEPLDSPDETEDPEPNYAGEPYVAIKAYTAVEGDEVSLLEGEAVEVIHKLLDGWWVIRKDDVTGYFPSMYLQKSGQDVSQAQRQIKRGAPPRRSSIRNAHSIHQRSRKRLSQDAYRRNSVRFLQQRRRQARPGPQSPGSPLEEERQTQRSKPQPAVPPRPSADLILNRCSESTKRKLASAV
# Redox H2O2 prof – compounds producing H2O2 with reducing agent – biochemical, NIH compound library profiling, artefact control for MLSCN library redox annotation, primary screen; DTT-dependent redox cycling H2O2, phenol red/HRP absorbance; 100% = 100 µM peroxide control, 0% = buffer; activation, % at 10 µM; 0.03% of 200,000 active;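 active = activation of at least 50% relative to the plate's high and low controls in the primary single-dose screen; inactive = activation below 50%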;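 also: compound incubated with DTT at 0.8 mM final as the reducing agent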
# Active calls of the source: *; i = inactive; / = no result shown; + = active, no number.
SMILES,Arbovirus inh,HMGR II inh,Insulin prom up,Autophagy mod,NCF1 inh,Redox H2O2 prof
CCOC(=O)c1cncc(C#CCO)c1,/,/,0.24,/,-7.1,/
Cc1nn(Cc2ccccc2)c(C)c1NC(=O)CSc1nc2c(c(C(F)(F)F)n1)CCc1ccccc1-2,25.6,-4.2,-2.47,i,41.7*,0.0
Cc1ccc(-n2cccc2/C=C2/C(=N)N3C(=NC2=O)SN=C3S(C)(=O)=O)cc1Cl,34.3*,-8.2,0.34,i,-112.7,0.0
Cc1ccccc1N=C1SCC(=O)N1Cc1ccccc1,37.1*,-4.2,0.09,i,-7.5,-0.5
CC1=C(C(=O)OCC2CCCO2)C(c2coc3ccccc3c2=O)C2=C(CCCC2=O)N1 (centres undefined),10.2,-2.6,-0.16,i,-14.7,-0.5
CCOc1cc(S(=O)(=O)NCc2ccccc2)ccc1Br,3.4,-0.6,-1.05,i,-19.8,-0.7
O=C(O)COc1ccccc1C(Nc1cccnc1)c1cc(Cl)c2cccnc2c1O (centres undefined),-2.3,-2.0,0.16,i,0.6,-0.6
Cc1ccc(NC(=O)/C(C#N)=C/c2ccc(C)s2)c(C)c1,8.0,-1.2,2.39,+,-143.6,2.8
C=CCn1c(=O)c2ccc(C(=O)NCc3ccccc3)cc2n(Cc2ccc(C)cc2)c1=O,1.5,1.6,-0.53,i,-7.8,0.7
Cc1ccc(NC2OC(C(O)CO)C(O)C2O)cc1[N+](=O)[O-] (centres undefined),0.3,-8.1,/,i,-21.8,-4.9
C/C(=N\NC(=O)c1cc(C(C)(C)C)[nH]n1)C12CC3CC(CC(C3)C1)C2,7.5,0.8,/,+,-3.2,1.0
O=C(c1ccc(COc2ccccc2[N+](=O)[O-])o1)N1CCCCC1,2.1,-5.8,-1.06,i,-4.0,-7.5
Cc1cc(C)c(C)c(C(=O)CSc2nnc(-c3ccc4[nH]c(C)c(C)c4c3)o2)c1C,-25.6,5.7,-0.93,+,-14.9,-0.5
Cc1cc(C)c2nc(N3CCC(C(=O)NCCCN4CC(C)CC(C)C4)CC3)sc2c1 (centres undefined),-32.3,1.1,-0.31,+,-11.5,-0.4
CC1CC(C)CN(CCCNC(=O)COc2cc(=O)n(C)c3ccccc23)C1 (centres undefined),-7.6,-0.9,/,i,-4.6,-3.7
N#Cc1c(-c2ccccc2)nc(SCC(=O)N(c2ccccc2)c2ccccc2)[nH]c1=O,33.1*,-2.9,0.06,i,-15.4,0.4
COc1ccc(OC)c(N(CC(=O)N2CCN(c3cc(Cl)ccc3C)CC2)S(C)(=O)=O)c1,40.9*,-6.8,-0.43,+,-1.4,0.6
COc1ccc(Cl)cc1C(=O)Nc1cccc(-c2ccc3nncn3n2)c1,11.9,-1.6,-0.67,i,33.4*,0.1
CC(=O)c1ccc(N2CCN(C(=O)Cc3n[nH]c(=O)c4ccccc34)CC2)cc1,8.3,13.5*,0.04,i,-7.9,-0.7
Cc1c(Cl)c(=O)n2c(=O)c(Cl)c(C)n12,1.1,1.0,0.3,i,-5.8,-1.4
COc1ccc(OC)c(-c2csc(N3CCC(c4ccccc4)CC3)n2)c1,1.8,-1.5,0.55,i,-5.1,-0.7
O=[N+]([O-])c1ccc(-c2c(O)c3ccccc3c3nc4ccccc4nc23)cc1,31.6*,-8.5,-0.63,i,-18.5,-1.0
O=C(NCCCN1CCCC1=O)c1ccc(Cl)c(Cl)c1,4.7,-4.2,0.26,i,-8.1,0.3
S=C(Nc1ccccc1Cl)NC1CC2CCCC(C1)N2C1CC1 (centres undefined),9.6,-3.7,0.69,i,-2.9,3.8
Cc1ccccc1NC(=O)Cn1nnc(C(=O)NCc2ccco2)c1N,-8.4,12.7*,-0.2,i,0.8,-0.6
SMILES,Arbovirus inh,HMGR II inh,Insulin prom up,Autophagy mod,NCF1 inh,Redox H2O2 prof
O=C(C/C=N/OCc1ccc(F)cc1Cl)c1cnc(-c2ccccc2)s1,7.8,11.1*,/,i,-20.4,1.9
COc1ccc(S(=O)(=O)O/N=C2\CCCc3ccccc32)cc1,-2.1,-4.8,/,i,41.7*,0.0
O=[N+]([O-])c1ccc(N/N=C\c2cccn2-c2ccccc2)nc1,-17.6,0.1,0.7,+,38.0*,-2.5
Nc1nnc(Cc2ccccc2F)s1,2.4,-1.8,-0.34,+,0.4,-1.1
CC(C)c1ccc(NC(=O)NC2CCN(CC(=O)Nc3cccc4ccccc34)CC2)cc1,-20.5,-3.4,0.79,+,-1.5,-0.3
CC1=Nc2cccc3cccc(c23)N1,-19.6,-2.6,1.12,i,157.5*,1.2
O=C(NCCCN1CCN(c2cccc(Cl)c2)CC1)c1nc(-c2ccncc2)no1,2.6,-0.6,-0.31,i,-6.2,-0.9
COc1ccc(/C=C/C(=O)NCC2COc3ccccc3O2)cc1OC (centres undefined),-11.3,9.5*,1.19,i,-8.5,-1.4
Cn1c(=O)oc2cc(S(=O)(=O)Nc3ccccc3)ccc21,-4.9,3.4,0.11,i,5.8,-1.9
CCCCc1ccc(/C=C2\C(=O)c3ccccc3C(O)=C2C(=O)OCC)cc1,-40.0,1.7,-1.3,i,57.9*,-0.9
COc1cc(S(=O)(=O)Nc2ccc3cn[nH]c3c2)ccc1Cl,10.6,12.0*,1.46,i,-16.5,0.7
COc1ccccc1NC(=O)CNc1ccc(F)c(Cl)c1,-1.8,0.1,1.06,i,-16.6,0.1
COc1cc(Cl)c(C)cc1NC(=O)CN(C)Cc1cccc(OC)c1OC,3.7,-4.9,3.4*,i,-14.2,-2.3
CC1CCN(CCCNC(=O)c2ccc3c(Cl)c4c(nc3c2)CCCC4)CC1,/,/,1.66,/,-0.7,/
CC1(C)Oc2ccc(NC(=O)C3COc4ccccc4O3)cc2O1 (centres undefined),2.0,-0.6,/,i,1.3,0.0
O=C(NCC1CCCO1)C(c1ccccn1)N(Cc1ccccc1Cl)C(=O)CN1C(=O)c2ccccc2S1(=O)=O (centres undefined),9.7,-2.2,/,+,4.0,-0.6
CCCS(=O)(=O)Nc1ccc2cn[nH]c2c1,4.3,-4.1,-1.08,i,-5.7,-1.6
COc1cc(NS(=O)(=O)c2ccc3[nH]c(=O)oc3c2)cc(OC)c1,4.5,-3.5,-0.73,i,-0.4,-0.8
Cc1ccc(Cn2c([N+](=O)[O-])cnc2C)cc1,2.7,-5.3,-0.14,i,-49.8,-0.5
Cc1cccc(NC(=S)NC(=O)/C=C/c2ccco2)c1,-8.2,-5.9,1.23,+,-18.2,-0.3
COc1ccc(-c2c(C)sc(NC(=O)c3ccnn3C)c2C#N)cc1,-11.2,-0.5,0.2,i,-3.8,-0.5
CSc1ncccc1C(=O)OCC(=O)NCc1ccc2c(c1)OCO2,8.9,-4.9,-0.06,i,-8.6,-0.1
